Assays:
Assay in all cases: DAPPL (digital affinity profiling via proximity ligation, sequencing); 10 mM Tris-HCl pH 7.5, 50 mM NaCl, 1 mM DTT, 4% glycerol, room temperature, 30 min; GST-TFs on glutathione beads, 16-mer random dsDNA library, 0.1% formaldehyde crosslink after washing; high values mean tight binding
Conditions in all cases: protein: recombinant; tags: N-terminal GST; dsDNA, one strand shown
[1] = target: T1, SPIC (Homo sapiens, UniProt Q8N5J4 1-248)
T1 sequence: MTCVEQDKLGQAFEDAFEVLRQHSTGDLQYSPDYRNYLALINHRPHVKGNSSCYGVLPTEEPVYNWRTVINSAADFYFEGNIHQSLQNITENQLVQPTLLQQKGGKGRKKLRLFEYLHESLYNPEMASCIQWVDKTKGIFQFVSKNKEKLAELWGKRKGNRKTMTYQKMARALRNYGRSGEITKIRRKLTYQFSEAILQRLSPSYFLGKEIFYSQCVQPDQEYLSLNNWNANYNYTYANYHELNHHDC
How it was run: (§1)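 Sequencing on an Illumina NextSeq500 followed washing, crosslinking with 0.1% formaldehyde, proximity ligation (BsaI/T4 ligase, 1 h, 37 °C) and PCR amplification of pools that had been incubated for 30 min at room temperature with 200 nmole of a random double-stranded 16-mer DNA library in Tris/NaCl/DTT/glycerol buffer. Each pool held DNA-barcoded human transcription factors, expressed in yeast as GST fusions and captured on glutathione beads, plus a tag-only sample. Binding signal is a hexamer's read frequency for a factor divided by its frequency in the tag-only sample.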

[2] = target: T2, ELK4 (Homo sapiens, UniProt P28324-2 1-405)
T2 sequence: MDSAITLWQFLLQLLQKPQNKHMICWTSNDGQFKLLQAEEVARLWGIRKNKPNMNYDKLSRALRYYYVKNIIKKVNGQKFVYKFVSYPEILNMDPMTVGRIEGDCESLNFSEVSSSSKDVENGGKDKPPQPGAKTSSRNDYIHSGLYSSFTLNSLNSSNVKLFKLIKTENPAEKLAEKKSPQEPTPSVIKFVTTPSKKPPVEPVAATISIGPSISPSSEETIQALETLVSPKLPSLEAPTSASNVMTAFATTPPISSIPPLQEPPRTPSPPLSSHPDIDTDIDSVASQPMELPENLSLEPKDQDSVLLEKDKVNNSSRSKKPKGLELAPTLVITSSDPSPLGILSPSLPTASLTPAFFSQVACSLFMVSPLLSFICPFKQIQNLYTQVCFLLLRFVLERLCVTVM
How it was run: as §1

[3] = target: T3, ETV2 (Homo sapiens, UniProt O00321 1-342)
T3 sequence: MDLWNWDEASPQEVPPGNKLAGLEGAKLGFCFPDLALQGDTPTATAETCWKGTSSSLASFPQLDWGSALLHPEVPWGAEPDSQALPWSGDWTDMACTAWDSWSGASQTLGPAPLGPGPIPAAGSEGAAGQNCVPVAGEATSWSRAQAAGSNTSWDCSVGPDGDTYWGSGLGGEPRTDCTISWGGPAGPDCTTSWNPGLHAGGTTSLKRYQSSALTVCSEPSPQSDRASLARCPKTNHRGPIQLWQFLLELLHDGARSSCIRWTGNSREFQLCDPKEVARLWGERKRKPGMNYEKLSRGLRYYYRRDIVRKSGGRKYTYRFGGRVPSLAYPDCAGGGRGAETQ
How it was run: as §1

[4] = target: T4, ERF (Homo sapiens, UniProt P50548 1-548)
T4 sequence: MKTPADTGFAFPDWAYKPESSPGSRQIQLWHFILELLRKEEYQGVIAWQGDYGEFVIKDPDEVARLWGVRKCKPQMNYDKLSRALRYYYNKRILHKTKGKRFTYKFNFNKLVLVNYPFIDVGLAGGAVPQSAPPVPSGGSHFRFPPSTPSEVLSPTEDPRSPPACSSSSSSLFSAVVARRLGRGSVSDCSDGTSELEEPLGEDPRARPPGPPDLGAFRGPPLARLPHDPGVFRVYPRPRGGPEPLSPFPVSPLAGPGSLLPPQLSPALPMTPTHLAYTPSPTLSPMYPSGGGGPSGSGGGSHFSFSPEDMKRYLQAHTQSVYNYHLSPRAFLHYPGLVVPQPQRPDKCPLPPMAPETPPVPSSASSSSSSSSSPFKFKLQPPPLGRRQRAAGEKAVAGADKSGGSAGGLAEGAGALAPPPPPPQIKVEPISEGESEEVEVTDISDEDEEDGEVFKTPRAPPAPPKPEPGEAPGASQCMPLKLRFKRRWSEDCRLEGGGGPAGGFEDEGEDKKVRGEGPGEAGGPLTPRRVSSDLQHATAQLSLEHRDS
How it was run: as §1

[5] = target: T5, SPDEF (Homo sapiens, UniProt O95238 1-335)
T5 sequence: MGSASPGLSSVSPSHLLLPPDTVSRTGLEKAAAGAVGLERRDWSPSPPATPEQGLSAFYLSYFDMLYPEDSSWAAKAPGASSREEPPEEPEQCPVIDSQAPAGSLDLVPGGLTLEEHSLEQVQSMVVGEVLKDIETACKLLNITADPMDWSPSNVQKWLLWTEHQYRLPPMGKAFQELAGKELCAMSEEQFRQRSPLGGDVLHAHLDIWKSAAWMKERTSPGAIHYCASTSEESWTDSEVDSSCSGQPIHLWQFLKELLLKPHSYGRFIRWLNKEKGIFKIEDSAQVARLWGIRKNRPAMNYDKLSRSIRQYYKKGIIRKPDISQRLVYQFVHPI
How it was run: as §1

[6] = target: T6, ETV7 (Homo sapiens, UniProt Q9Y603 1-341)
T6 sequence: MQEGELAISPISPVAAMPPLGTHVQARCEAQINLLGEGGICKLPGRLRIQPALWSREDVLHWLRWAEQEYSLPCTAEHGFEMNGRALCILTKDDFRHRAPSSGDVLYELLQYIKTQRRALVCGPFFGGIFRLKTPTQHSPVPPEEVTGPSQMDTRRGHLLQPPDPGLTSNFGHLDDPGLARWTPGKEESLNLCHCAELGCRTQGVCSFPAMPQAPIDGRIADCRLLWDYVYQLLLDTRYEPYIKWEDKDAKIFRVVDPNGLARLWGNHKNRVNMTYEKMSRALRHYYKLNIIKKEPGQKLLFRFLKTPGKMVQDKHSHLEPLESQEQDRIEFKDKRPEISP
How it was run: as §1

[7] = target: T7, GABPA (Homo sapiens, UniProt Q06546 1-454)
T7 sequence: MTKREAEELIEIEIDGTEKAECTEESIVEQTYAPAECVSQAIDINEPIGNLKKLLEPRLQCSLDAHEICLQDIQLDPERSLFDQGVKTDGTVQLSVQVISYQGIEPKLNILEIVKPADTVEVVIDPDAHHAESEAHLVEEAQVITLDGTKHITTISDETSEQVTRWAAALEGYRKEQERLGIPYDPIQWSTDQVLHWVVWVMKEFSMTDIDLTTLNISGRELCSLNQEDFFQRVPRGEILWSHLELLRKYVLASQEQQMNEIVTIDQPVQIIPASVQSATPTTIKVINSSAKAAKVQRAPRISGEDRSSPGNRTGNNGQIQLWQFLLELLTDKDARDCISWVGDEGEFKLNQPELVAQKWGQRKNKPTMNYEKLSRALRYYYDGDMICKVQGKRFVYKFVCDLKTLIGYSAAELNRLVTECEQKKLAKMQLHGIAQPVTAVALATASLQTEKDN
How it was run: as §1

[8] = target: SPI1 (Homo sapiens, UniProt P17947 1-270)
How it was run: as §1

[9] = target: SPIB (Homo sapiens, UniProt Q01892 1-262)
SPIB, sequence (Q01892 whole entry): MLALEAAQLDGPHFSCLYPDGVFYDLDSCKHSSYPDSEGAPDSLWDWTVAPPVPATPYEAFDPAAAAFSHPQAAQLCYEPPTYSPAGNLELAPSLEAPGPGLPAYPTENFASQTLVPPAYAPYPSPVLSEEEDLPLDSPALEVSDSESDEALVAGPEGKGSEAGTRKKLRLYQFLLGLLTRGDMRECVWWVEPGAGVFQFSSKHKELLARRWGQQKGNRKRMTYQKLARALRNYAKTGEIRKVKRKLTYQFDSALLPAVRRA
How it was run: as §1

[10] = target: T8, ELK3 (Homo sapiens, UniProt P41970 1-407)
T8 sequence: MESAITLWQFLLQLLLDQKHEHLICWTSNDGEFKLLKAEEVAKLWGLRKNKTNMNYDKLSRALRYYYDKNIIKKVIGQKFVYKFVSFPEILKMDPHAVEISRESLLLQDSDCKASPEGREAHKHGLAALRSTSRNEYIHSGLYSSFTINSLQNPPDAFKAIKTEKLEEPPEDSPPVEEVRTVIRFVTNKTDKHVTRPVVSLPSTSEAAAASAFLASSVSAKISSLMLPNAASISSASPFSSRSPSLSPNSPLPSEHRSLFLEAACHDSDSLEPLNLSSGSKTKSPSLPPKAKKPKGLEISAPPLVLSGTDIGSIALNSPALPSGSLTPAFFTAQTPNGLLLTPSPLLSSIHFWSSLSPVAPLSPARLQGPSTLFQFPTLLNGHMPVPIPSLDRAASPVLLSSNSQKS
How it was run: as §1

[11] = target: T9, FEV (Homo sapiens, UniProt Q99581 1-238)
T9 sequence: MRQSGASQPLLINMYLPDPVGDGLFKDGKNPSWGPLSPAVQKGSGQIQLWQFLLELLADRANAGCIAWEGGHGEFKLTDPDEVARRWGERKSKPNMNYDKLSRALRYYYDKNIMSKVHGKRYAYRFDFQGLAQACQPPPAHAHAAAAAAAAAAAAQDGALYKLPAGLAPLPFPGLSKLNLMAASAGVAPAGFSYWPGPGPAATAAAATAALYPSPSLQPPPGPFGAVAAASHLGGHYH
How it was run: as §1

[12] = target: T10, ELF3 (Homo sapiens, UniProt P78545 1-371)
T10 sequence: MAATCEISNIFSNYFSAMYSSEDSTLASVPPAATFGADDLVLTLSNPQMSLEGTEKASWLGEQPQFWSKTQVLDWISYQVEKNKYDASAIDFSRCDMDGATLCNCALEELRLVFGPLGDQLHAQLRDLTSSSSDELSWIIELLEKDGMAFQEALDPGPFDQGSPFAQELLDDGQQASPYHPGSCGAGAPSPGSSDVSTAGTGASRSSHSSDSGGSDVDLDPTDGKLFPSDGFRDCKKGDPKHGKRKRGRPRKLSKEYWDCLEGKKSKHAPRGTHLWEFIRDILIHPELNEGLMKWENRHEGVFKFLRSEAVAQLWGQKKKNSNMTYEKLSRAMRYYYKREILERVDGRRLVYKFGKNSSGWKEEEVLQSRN
How it was run: as §1

[13] = target: T11, ETV3L (Homo sapiens, UniProt Q6ZN32 1-361)
T11 sequence: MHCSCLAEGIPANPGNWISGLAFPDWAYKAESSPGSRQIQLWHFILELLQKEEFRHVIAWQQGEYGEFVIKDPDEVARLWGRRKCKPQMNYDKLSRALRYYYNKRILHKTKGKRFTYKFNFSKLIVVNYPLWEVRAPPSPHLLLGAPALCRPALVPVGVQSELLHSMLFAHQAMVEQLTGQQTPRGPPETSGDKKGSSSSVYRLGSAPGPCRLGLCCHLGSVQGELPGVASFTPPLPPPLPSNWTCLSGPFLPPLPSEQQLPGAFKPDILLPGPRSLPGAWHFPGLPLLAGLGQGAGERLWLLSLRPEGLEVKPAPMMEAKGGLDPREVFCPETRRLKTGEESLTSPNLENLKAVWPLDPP
How it was run: as §1

With CGACAG the binding signal [1] was 1.01 fold enrichment (6-mer frequency, TF over GST control), the binding signal [2] was 1.03 fold enrichment (6-mer frequency, TF over GST control) and the binding signal [3] was 1.07 fold enrichment (6-mer frequency, TF over GST control). The binding signal [4] was 1.07 fold enrichment (6-mer frequency, TF over GST control), the binding signal [5] was 1.01 fold enrichment (6-mer frequency, TF over GST control) and the binding signal [6] was 1.08 fold enrichment (6-mer frequency, TF over GST control).
TGGCGC was tested, and the binding signal [7] was 1.02 fold enrichment (6-mer frequency, TF over GST control), the binding signal [1] was 1.1 fold enrichment (6-mer frequency, TF over GST control) and the binding signal [2] was 1.06 fold enrichment (6-mer frequency, TF over GST control).
GGCGTT was tested, and the binding signal [8] was 1.03 fold enrichment (6-mer frequency, TF over GST control), the binding signal [9] was 1.05 fold enrichment (6-mer frequency, TF over GST control) and the binding signal [10] was 1.02 fold enrichment (6-mer frequency, TF over GST control). For the same sequence, the binding signal [11] was 1.01 fold enrichment (6-mer frequency, TF over GST control), the binding signal [1] was 1.08 fold enrichment (6-mer frequency, TF over GST control) and the binding signal [3] was 1.13 fold enrichment (6-mer frequency, TF over GST control). For the same sequence, the binding signal [12] was 1.1 fold enrichment (6-mer frequency, TF over GST control), the binding signal [4] was 1.01 fold enrichment (6-mer frequency, TF over GST control) and the binding signal [13] was 1.09 fold enrichment (6-mer frequency, TF over GST control).
